Measurements: PubChem BioAssay AID602428 (Sanford-Burnham Center for Chemical Genomics, 2012)
Hit rate of the full screen: of about 2,500 compounds, about 980 (39%) were called active.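 How the source made its calls: active means mean inhibition at 5 µM reaching about 45% (limit read from the data); inactive means the rest.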 These entries were drawn from the full list.

assay: blockers of Gli reporter signaling – single concentration, luciferase luminescence, Sufu-KO-LIGHT cells, confirmation (AID 602428); conditions: at 5 µM, stronger effect = higher value;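 further: plate controls were DMSO-treated cells for no effect and wells lacking cells for full effect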

Row | SMILES | inhibition
1 | O=C(Nc1cc2c3c(c1)C1CCCC1CN3CC1CCCC21)c1ccc([N+](=O)[O-])cc1 (configuration not stated) | 79% (active)
2 | Cc1ccc(Nc2nc(N3CCOCC3)nc(N3CCOCC3)n2)cc1Cl | 33.3% (inactive)
3 | Cc1cc(C)c(SCCc2ccncc2)c(C)c1 | 27% (inactive)
4 | CC(C)C(=O)Nc1nnc(SCC(=O)N2C(C)CCCC2C)s1 (configuration not stated) | 17.7% (inactive)
5 | c1c2c(cc3sc(N4CCCCC4)nc13)OCCO2 | 34.5% (inactive)
6 | Cc1cccc2nc(CSc3nc4[nH]ncc4c(=O)n3-c3cccc(Cl)c3)cc(=O)n12 | 64.1% (active)
7 | O=C(NC1CCN(C(=S)Nc2ccc(Cl)cc2)CC1)C1CCCCC1 | 10.8% (inactive)
8 | CCCCC(=O)NC(c1ccc(OC)c(OC)c1)c1ccc2cccnc2c1O (configuration not stated) | 55% (active)
9 | COC(=O)c1ccc(CSc2nnc(N)s2)o1 | 37.1% (inactive)
10 | COc1ccc(/C=N/N=C2/C(=O)Nc3ccccc32)cc1O | 21.9% (inactive)
11 | CC1(C)Cc2ccccc2/C(=C/C(=O)c2ccccc2)N1 | 27.6% (inactive)
12 | COc1ccc(OC)c(Cc2cnc3nc(N)nc(N)c3c2C)c1 | 51.4% (active)
13 | Cc1c(Cl)c([N+](=O)[O-])nn1Cc1ccc(C(=O)N/N=C\c2cc(Cl)ccc2O)o1 | 57.9% (active)
14 | CCOC(=O)c1cnc(Nc2nc3ccccc3o2)nc1CSC(=S)N1CCCCC1 | 35.3% (inactive)
15 | COc1ccc2c(C)cc3nnnn3c2c1 | 17.3% (inactive)
16 | COc1ccc(Cc2nnc(N/N=C/c3ccccc3O)[nH]c2=O)cc1OC | 73.7% (active)
17 | CCCOc1ccc(Cc2c(Cl)nc(SC)nc2NC)cc1 | 60.5% (active)
18 | CC(=O)Nc1cccc(OCC(=O)/C=C2\N(C)c3ccccc3C2(C)C)c1 | 54.9% (active)
19 | CCN1/C(=C/C(=S)Nc2ccccc2)Sc2ccccc21 | 9.5% (inactive)
20 | CNc1ccc(SC#N)cc1 | 13.2% (inactive)
21 | CCc1c(C)[nH]c(=S)c(C#N)c1C | 25.3% (inactive)

Row | SMILES | inhibition
22 | CCN(CCO)C(=S)Nc1cc(C(=O)OC)ccc1C(=O)OC | 21.2% (inactive)
23 | Brc1c(CSc2nncc3ccccc23)nc2ccccn12 | 12.7% (inactive)
24 | CC(C)(CNC(=O)c1ccc(Cl)c(S(=O)(=O)N2CCc3ccccc3C2)c1)N1CCOCC1 | 22.8% (inactive)
25 | O=C(C[C@H]1C/C=C\C[C@@H](NC(=O)OCC2c3ccccc3-c3ccccc32)C(=O)O[C@@H](c2ccccc2)CNC1=O)N[C@H](CO)Cc1ccccc1 | 57.2% (active)
26 | COc1ccccc1N1CCN(Cc2cc(OC)c3c(c2)OCO3)CC1 | 14.2% (inactive)
27 | Cc1ccsc1C(=O)OCC(=O)c1cc(C)n(CC2CCCO2)c1C (configuration not stated) | 85.5% (active)
28 | CC(C)Oc1ccc(/C=N/NC(=O)c2nnn(-c3nonc3N)c2CN(C)C2CCCCC2)cc1 | 24.6% (inactive)
29 | COc1cccc2cc(C(N)=O)/c(=N\NC(=O)c3ccccc3)oc12 | 23.9% (inactive)
30 | C=CCOC(=O)C1=C[C@@H](c2ccc3c(c2)OCO3)C[C@@H](OCCCCO)O1 | 28.9% (inactive)
31 | CCCc1nc(N)nc2c1C(=O)CC(C)(C)C2 | 16.9% (inactive)
32 | O=C(O)CCCn1cc(NC(=O)COc2cccc(Cl)c2)cn1 | 12.9% (inactive)
33 | CNc1nnc(-c2ccco2)s1 | 23.3% (inactive)
34 | CCCC1=Nc2cc(C(=O)NCc3ccco3)ccc2Sc2ccccc21 | 31.8% (inactive)
35 | CC(=O)N1CCCc2cc(S(=O)(=O)N3CCCC(C(=O)N4CCN(c5cccc(Cl)c5)CC4)C3)ccc21 (configuration not stated) | 66.9% (active)
36 | COc1ccc(OC)c(/C=N/NC(=O)c2ccc[n+](CC(=O)c3ccccc3)c2)c1 | 13.3% (inactive)
37 | Cc1ccc(-c2nc3c(cnn3-c3ccccc3)c(=O)o2)cc1 | 38.2% (inactive)
38 | Cc1ccccc1C(=O)NC(=S)Nc1ccc(N2CCN(C(=O)c3ccccc3)CC2)cc1 | 64.5% (active)
39 | COC(=O)c1ccccc1NC(=O)C1(S(=O)(=O)c2ccc(Cl)cc2)CC1 | 15.8% (inactive)
40 | Cc1ccc(C(=O)C[n+]2cc(-c3ccccc3)n3c2CCCCC3)cc1 | 70.7% (active)
41 | CCc1c(C)nc2cc(C)[nH]n2c1=O | 29.9% (inactive)
42 | Cc1cccc(NS(=O)(=O)c2ccc(-c3cnc(C4CC4)o3)cc2)c1 | 36.7% (inactive)
